# Results reported in PubChem BioAssay (NCATS).
# “And” between values parts separate entries of the source, which are not always exact repeats. Identical values can stand only once. Records with an inconclusive call do not appear. Where a call stands in place of a potency, no number is given. A number with no mark means an inactive call. The source made the active and inactive calls. Calls follow the shape of the dose curve; as a rule, active = well fitted curve in the direction sought with a large enough effect; inconclusive = small, poorly fitted or top-dose-only effect, or another doubt; inactive = no such curve, though single readings can be large; an effect the other way counts as inactive or inconclusive.
# Key:
# [1] = Quantitative highthroughput screen to assess conditional lethalithy of NOMO1 cells grown in RPMI1640 with untreated serum (RPMI+s) (AID 1963876); also: nearly all actives have a fitted effect of over 35% in size
# Summary of the method: (§1)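 Each medium arm—HPLM with 10% dialyzed FBS, or RPMI1640 with 5 mM glucose and 10% untreated or dialyzed FBS—was screened against an 11-point, 3-fold compound titration for 48 h at 37 °C, with CellTiter-Glo luminescence as endpoint.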
# [2] = Quantitative highthroughput screen to assess conditional lethalithy of P12 Ichikawa cells grown in RPMI1640 with dialyzed fetal bovine serum (RPMI+ds) (AID 1963880); conditions: Potency: P12-Ichikawa viability; also: nearly all actives have a fitted effect of over 35% in size; also: potency is read from the fitted curve at half-maximal effect
# Summary of the method: as §1
# [3] = Quantitative highthroughput screen to assess conditional lethalithy of SEM cells grown in Human Plasma-Like Medium with dialyzed fetal bovine serum (HPLM+ds) (AID 1963882); also: nearly all actives have a fitted effect of over 35% in size; also: potency is read from the fitted curve at half-maximal effect; as to viability: series mostly up to about 46 µM
# Summary of the method: as §1
# [4] = Quantitative highthroughput screen to assess conditional lethalithy of SEM cells grown in RPMI1640 with unreated serum (RPMI+s) (AID 1963883); also: nearly all actives have a fitted effect of over 35% in size; also: potency is read from the fitted curve at half-maximal effect
# Summary of the method: as §1
# [5] = Quantitative highthroughput screen to assess conditional lethalithy of SEM cells grown in RPMI1640 with dialyzed fetal bovine serum (RPMI+ds) (AID 1963884)
# Summary of the method: as §1
# [6] = Cellular viability qHTS for adrenocortical cancer (ACC) cell line SW-13 (AID 1963989); conditions: SW-13 ACC cells viability, CellTiter-Glo, 48 h; activity (max response): stronger effect = lower value; also: nearly all actives have a fitted effect of over 65% in size; also: potency is read from the fitted curve at half-maximal effect;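 as to activity (max response): cells grown in serum-free medium with ITS supplement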
# Summary of the method: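 SW-13 cells in ITS-supplemented serum-free DMEM were plated overnight, then exposed for 48 h at 37C to compound titrations (up to 46 uM final). Viability was read by CellTiter-Glo luminescence; four-parameter logistic fits gave IC50 and efficacy.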
# [7] = Quantitative highthroughput screen to assess conditional lethalithy of NOMO1 cells grown in Human Plasma-Like Medium with dialyzed fetal bovine serum (HPLM+ds) (AID 1963878); also: nearly all actives have a fitted effect of over 35% in size
# Summary of the method: as §1
# [8] = Quantitative highthroughput screen to assess conditional lethalithy of NOMO1 cells grown in RPMI1640 with dialyzed fetal bovine serum (RPMI+ds) (AID 1963877); also: nearly all actives have a fitted effect of over 30% in size; also: potency is read from the fitted curve at half-maximal effect; as to viability: series mostly up to about 46 µM
# Summary of the method: as §1
# [9] = Quantitative highthroughput screen to assess conditional lethalithy of P12 Ichikawa cells grown in Human Plasma-Like Medium with dialyzed fetal bovine serum (HPLM+ds) (AID 1963879); conditions: Potency: viability; also: nearly all actives have a fitted effect of over 35% in size; also: potency is read from the fitted curve at half-maximal effect; as to viability: series mostly up to about 46 µM
# Summary of the method: as §1
# [10] = Cellular viability qHTS for adrenocortical cancer (ACC) cell line NCI-H295R (AID 1963990); also: nearly all actives have a fitted effect of over 60% in size; also: potency is read from the fitted curve at half-maximal effect
# Summary of the method: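 Luminescent ATP read-out (CellTiter-Glo, 20 min RT) after 48 h drug exposure of NCI-H295R cells; a titration up to 46 uM final. Data normalized to doxorubicin (100% inhibition) and DMSO (0%); 4-parameter fit gives IC50, max response.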
# [11] = Quantitative highthroughput screen to assess conditional lethalithy of P12 Ichikawa cells grown in RPMI1640 with untreated serum (RPMI+s) (AID 1963881); conditions: Potency: viability; also: nearly all actives have a fitted effect of over 35% in size; also: potency is read from the fitted curve at half-maximal effect; as to viability: series mostly up to about 46 µM
# Summary of the method: as §1
compound,measurement,setting,value
C=C[C@@H]1CN2CCC1C[C@@H]2[C@@H](O)c1ccnc2ccccc12 (stereo not given in full),Potency,[1],inactive
same,Potency,[2],inactive
same,Potency,[3],inactive
same,Potency,[4],16.6 µM (active)
C[C@]12CC[C@@H]3[C@@H](CCC4=CC(=O)CC[C@@H]43)[C@@H]1CC[C@@H]2OC(=O)CCc1ccccc1,Potency,[2],inactive
same,Potency,[5],inactive
same,activity (max response),[6],-2.06%
CC(=Cc1csc(C)n1)[C@@H]1C[C@H]2O[C@@H]2CCC[C@H](C)[C@@H](O)[C@@H](C)C(=O)C(C)(C)[C@@H](O)CC(=O)O1,Potency,[7],inactive
same,Potency,[3],inactive
same,Potency,[4],inactive
Cc1nc(-c2ccc(-c3ccc(C(=O)N4CCc5cc6c(cc54)C4(CCN(C)CC4)CO6)cc3)c(C)c2)no1,Potency,[8],inactive
same,Potency,[7],inactive
same,Potency,[9],inactive
same,Potency,[2],inactive
same,Potency,[3],inactive
CC(C)N[C@@H]1CCn2c(=O)[nH]c3cccc(c32)[C@@H]1O,Potency,[9],inactive
same,Potency,[2],inactive
C[C@@H]1CC[C@H]2[C@@H](C)C(=O)O[C@@H]3O[C@@]4(C)CC[C@H]1[C@]32OO4,Potency,[8],inactive
same,Potency,[7],inactive
same,Potency,[9],inactive
same,Potency,[2],inactive
same,Potency,[3],inactive
same,Potency,[4],inactive
C[C@@H]1CC[C@@]2(OC1)O[C@H]1C[C@H]3[C@@H]4CC=C5C[C@@H](O[C@@H]6O[C@H](CO)[C@@H](O[C@@H]7O[C@@H](C)[C@H](O)[C@@H](O)[C@@H]7O)[C@H](O)[C@@H]6O[C@@H]6O[C@@H](C)[C@H](O)[C@@H](O)[C@@H]6O)CC[C@]5(C)[C@@H]4CC[C@]3(C)[C@@H]1[C@H]2C,Potency,[8],23.5 µM (active)
same,Potency,[9],26.4 µM (active)
same,Potency,[3],18.7 µM (active)
same,Potency,[4],14.8 µM (active)
COc1ccc2c(c1)[C@]13CCCCC1C(C2)N(C)CC3 (stereo not given in full),Potency,[9],inactive
same,Potency,[4],inactive
C1=C2CCCN[C@H]2[C@@H]2C[C@H]1[C@@H]1CCCCN1C2,Potency,[3],inactive
same,Potency,[4],inactive
CC(O)(CS(=O)(=O)c1ccc(F)cc1)C(=O)Nc1ccc(C#N)c(C(F)(F)F)c1 (stereo not given),Potency,[4],14.8 µM (active)
same,Potency,[10],inactive
CC1=C2C[C@@H]3[C@@H](CC=C4C[C@@H](O)CC[C@@]43C)[C@@H]2CC[C@]12O[C@H]1C[C@H](C)CN[C@H]1[C@H]2C,Potency,[7],inactive
Cc1ccccc1-n1c(Cn2cnc3c(N)ncnc32)nc2cccc(C)c2c1=O,Potency,[9],inactive
same,Potency,[4],1.18 µM (active)
same,activity (max response),[6],9.58%
same,Potency,[10],inactive
CCCN1CCO[C@@H]2c3cc(O)ccc3OC[C@@H]21,Potency,[2],26.4 µM (active)
C[C@]12Cc3cn[nH]c3C[C@@H]1CC[C@@H]1[C@H]2CC[C@@]2(C)[C@H]1CC[C@]2(C)O,Potency,[1],inactive
same,Potency,[2],inactive
same,Potency,[3],inactive
same,Potency,[5],inactive
COc1ccc2c(c[n+](C)c3c4cc5c(cc4ccc23)OCO5)c1OC,Potency,[2],14.8 µM (active)
same,Potency,[11],11.8 µM (active)
same,Potency,[3],14.8 µM (active)
same,Potency,[4],8.33 µM (active)
CC1=NN=C(c2ccc(N)cc2)c2cc3c(cc2C1)OCO3,Potency,[1],inactive
same,Potency,[3],inactive
COC1(CS(=O)c2ccccc2)CCN(CCc2c[nH]c3ccc(F)cc23)CC1 (stereo not given),Potency,[1],inactive
same,Potency,[2],inactive
same,Potency,[11],inactive
same,Potency,[3],inactive
same,Potency,[4],inactive
same,activity (max response),[6],-19.4%
same,Potency,[10],inactive
CN1CCc2cc(Cl)c(O)cc2[C@H]2c3ccccc3CC[C@@H]21,activity (max response),[6],-19.8%
CCN(CC)C(=O)c1ccc(C2=CC3(CCNCC3)Oc3cccc(O)c32)cc1,Potency,[9],inactive
same,Potency,[2],inactive
same,Potency,[3],inactive
CCOC(=O)c1c(C(C#N)=CN)c2ccc(Cl)c(Cl)c2n1C,Potency,[9],inactive
same,Potency,[4],18.7 µM (active)
same,Potency,[5],inactive
same,Potency,[10],inactive
CC(C)[C@]12O[C@@H]1[C@@H]1O[C@]13[C@]1(O[C@H]1C[C@@H]1C4=C(CC[C@@]13C)C(=O)OC4)[C@H]2O,Potency,[9],0.0012 µM (active)
same,Potency,[4],0.0012 µM (active)
CC(O)=C(C#N)C(=O)Nc1cc(Br)ccc1Br,Potency,[9],inactive
same,Potency,[2],inactive
Oc1ccc2c3c1O[C@H]1c4[nH]c5c(c4C[C@@]4(O)[C@@H](C2)N(CC2CC2)CC[C@]314)C[C@@]1(O)[C@H]2Cc3ccc(O)c4c3[C@@]1(CCN2CC1CC1)[C@H]5O4,Potency,[9],inactive
same,Potency,[11],inactive
same,Potency,[3],inactive
same,Potency,[5],inactive
O=C(CCCN1CCC(n2c(=O)[nH]c3ccccc32)CC1)c1ccc(F)cc1,activity (max response),[6],-18.7%
same,Potency,[10],inactive
CC[C@]1(O)CC[C@H]2[C@@H]3CCC4=CCCC[C@@H]4[C@H]3CC[C@@]21C,Potency,[6],3.66 µM (active)
same,Potency,[10],2.91 µM (active)
C[C@]12CCC(=O)C(O)=C1CC[C@@H]1[C@@H]2CC[C@]2(C)C(=O)CC[C@@H]12,activity (max response),[6],4.45% and 4.46%
same,Potency,[10],inactive
O=C(Nc1ccc(Br)cc1)c1cc(Br)cc(Br)c1O,activity (max response),[6],-19.7%
same,Potency,[10],10.3 µM (active)
Cc1ncc2n1-c1ccc(Cl)cc1C(c1ccccc1F)=NC2,activity (max response),[6],-18.8%
same,Potency,[10],inactive
COc1c2c(cc3c1OCO3)CCN(C)C2,activity (max response),[6],-10%
same,Potency,[10],inactive
CNC(C)Cc1ccc2c(c1)OCO2 (stereo not given),activity (max response),[6],-2%
same,Potency,[10],inactive
O=[N+]([O-])c1ccc([As](=O)(O)O)cc1,activity (max response),[6],4.1%
same,Potency,[10],inactive
C[C@]12CC[C@H](O)CC1=CC[C@@H]1[C@@H]2CC[C@]2(C)C(=O)CC[C@@H]12,activity (max response),[6],3.86% and -7.41%
same,Potency,[10],inactive
Clc1ccc(CSC(Cn2ccnc2)c2ccc(Cl)cc2Cl)cc1 (stereo not given),Potency,[6],8.2 µM (active)
same,Potency,[10],4.11 µM (active)
CCN(CC)CCN1C(=O)CN=C(c2ccccc2F)c2cc(Cl)ccc21,activity (max response),[6],2.24%
same,Potency,[10],inactive
Oc1ccccc1-c1ccccc1,activity (max response),[6],-7.15%
same,Potency,[10],inactive
Cn1c(CCCCCCC(=O)NO)nc2cc(N(CCCl)CCCl)ccc21,Potency,[6],15.8 µM (active)
same,Potency,[10],8.91 µM (active)
O=C1NCN(c2ccccc2)C12CCN(CC1COc3ccccc3O1)CC2 (stereo not given),activity (max response),[6],-9.54%
same,Potency,[10],inactive
CN1C(=O)CN=C(c2ccccc2)c2cc(Cl)ccc21,activity (max response),[6],0.469%
same,Potency,[10],inactive
CCOC(=O)C1(c2ccccc2)CCN(CCc2ccc(N)cc2)CC1,activity (max response),[6],-18.4%
same,Potency,[10],inactive
CCOC(=O)c1cncn1C(C)c1ccccc1 (stereo not given),activity (max response),[6],4.76%
same,Potency,[10],inactive
Cc1cccc(Cc2cnc[nH]2)c1C,activity (max response),[6],-10.7%
same,Potency,[10],inactive
CC(Cc1ccccc1)NCCn1cnc2c1c(=O)n(C)c(=O)n2C (stereo not given),activity (max response),[6],-22.4%
same,Potency,[10],inactive
CC(C)[C@]12O[C@H]1[C@@H]1O[C@@]13[C@@]1(C)CCC4=C(COC4=O)[C@@H]1C[C@@H]1O[C@@]13C2=O,Potency,[6],0.141 µM (active)
same,Potency,[10],0.631 µM (active)
CC(CCc1ccccc1)NC(C)C(O)c1ccc(O)cc1 (stereo not given),activity (max response),[6],-14.3%
same,Potency,[10],inactive
c1ccc2c(CN3CCNCC3)cccc2c1,activity (max response),[6],3.38%
same,Potency,[10],inactive
COc1cc(C)[nH]c(=O)c1CNC(=O)c1c(C)n([C@H](C)C2CCN(CC(F)(F)F)CC2)c2ccccc12,activity (max response),[6],8.69%
same,Potency,[10],inactive
CCCOC(=O)Cc1ccc(OCC(=O)N(CC)CC)c(OC)c1,activity (max response),[6],10.7%
same,Potency,[10],inactive
O=C(O)C1=CCCN(CCOC(c2ccc(C(F)(F)F)cc2)c2ccc(C(F)(F)F)cc2)C1,activity (max response),[6],-19.1%
same,Potency,[10],inactive
C[C@H]1[C@H](O)[C@@H](C)/C=C/C=C/CC/C=C/C=C/C=C/C=C/[C@H](O[C@@H]2O[C@H](C)[C@@H](O)[C@H](N)[C@@H]2O)C[C@@H]2O[C@](O)(C[C@@H](O)[C@H](O)CC[C@@H](O)C[C@@H](O)C[C@@H](O)CC(=O)O[C@H]1C)C[C@H](O)[C@H]2C(=O)O,activity (max response),[6],-20.1%
same,Potency,[10],inactive
C=C[C@H]1CN2CCC1C[C@@H]2[C@@H](O)c1ccnc2ccccc12 (stereo not given in full),activity (max response),[6],-20.5%
same,Potency,[10],inactive
CC1COC2(c3ccccc3Cl)c3cc(Cl)ccc3NC(=O)CN12 (stereo not given),activity (max response),[6],-14.7%
same,Potency,[10],23.1 µM (active)
CCN(CCO)CCn1c(Cc2ccccc2)nc2c1c(=O)n(C)c(=O)n2C,activity (max response),[6],7.74%
same,Potency,[10],inactive
CC[C@@H](CO)NC(=O)[C@@H]1C=C2c3cccc4[nH]cc(c34)C[C@H]2N(C)C1,activity (max response),[6],-27.7%
same,Potency,[10],inactive
COc1cc(CC#N)cc(OC)c1OC,activity (max response),[6],12%
same,Potency,[10],inactive
CN1C(=S)CN=C(c2ccccc2)c2cc(Cl)ccc21,activity (max response),[6],-3.17%
same,Potency,[10],inactive
CCOC(=O)C(c1c(O)c2ccccc2oc1=O)c1c(O)c2ccccc2oc1=O,activity (max response),[6],16.4%
same,Potency,[10],inactive
C[C@]12CC[C@H]3[C@@H](CCC4=CC(=O)CC[C@@H]43)[C@@H]1CC[C@@H]2OC(=O)CCc1ccco1,activity (max response),[6],-19.1%
same,Potency,[10],18.4 µM (active)
CC(Cc1ccc2c(c1)OCO2)NO (stereo not given),activity (max response),[6],-5.75%
same,Potency,[10],inactive
O=C(CBr)N1CC([N+](=O)[O-])([N+](=O)[O-])C1,activity (max response),[6],7.48%
same,Potency,[10],inactive
Cn1c(/C=C/CO)c(CO)c2c1C(=O)C=C(N1CC1)C2=O,activity (max response),[6],-6.24%
same,Potency,[10],inactive
CC(C(O)c1ccccc1)N(C)C/C=C/c1ccccc1 (stereo not given),activity (max response),[6],-14.5%
same,Potency,[10],inactive
CCCN(CCC)C(=O)Cc1c(-c2ccc(Cl)cc2)nc2ccc(Cl)cn12,activity (max response),[6],-9.21%
same,Potency,[10],inactive
